Compound activity as filed in PubChem.
EPAC1 agonist – human EPAC1 agonism, validation; O95398; 1% of 16,000 active; EPAC1 Rap1b BODIPY-GDP exchange, fluorescence; AID 1645883; Potency, µM, for the others: max response, positive = active, hits mostly activators; also: nearly all actives have a fitted effect of over 70% in size
Target sequence (O95398 whole entry, looked up): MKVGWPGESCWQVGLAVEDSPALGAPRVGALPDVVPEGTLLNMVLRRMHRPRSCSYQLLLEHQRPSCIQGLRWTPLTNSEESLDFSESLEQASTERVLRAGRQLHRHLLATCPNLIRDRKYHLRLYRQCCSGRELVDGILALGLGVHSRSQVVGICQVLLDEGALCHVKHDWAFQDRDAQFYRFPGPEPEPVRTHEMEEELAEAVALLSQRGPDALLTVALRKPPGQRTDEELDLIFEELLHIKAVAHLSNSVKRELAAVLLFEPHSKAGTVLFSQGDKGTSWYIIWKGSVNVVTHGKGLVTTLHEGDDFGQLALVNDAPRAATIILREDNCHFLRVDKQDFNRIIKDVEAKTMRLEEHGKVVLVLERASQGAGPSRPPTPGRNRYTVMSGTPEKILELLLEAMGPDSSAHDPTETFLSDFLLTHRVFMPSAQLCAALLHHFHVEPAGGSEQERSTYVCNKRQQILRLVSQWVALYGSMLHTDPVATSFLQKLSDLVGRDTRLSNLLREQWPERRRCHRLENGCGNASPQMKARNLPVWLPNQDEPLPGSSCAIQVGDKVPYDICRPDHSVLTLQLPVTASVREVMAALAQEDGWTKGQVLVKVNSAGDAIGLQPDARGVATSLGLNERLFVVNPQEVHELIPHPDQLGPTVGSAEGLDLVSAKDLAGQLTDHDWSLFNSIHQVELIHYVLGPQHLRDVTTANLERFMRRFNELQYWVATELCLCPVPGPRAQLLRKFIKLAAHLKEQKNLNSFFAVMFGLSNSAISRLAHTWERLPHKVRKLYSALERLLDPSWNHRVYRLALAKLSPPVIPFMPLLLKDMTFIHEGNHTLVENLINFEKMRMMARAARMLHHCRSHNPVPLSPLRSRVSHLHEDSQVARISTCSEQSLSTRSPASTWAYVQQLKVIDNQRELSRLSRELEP
EPAC2 antag – validation of human EPAC2 antagonists; Q8WZA2; EPAC2 Rap1B BODIPY-GDP exchange, fluorescence; Potency, µM (highest dose often 112 µM), without a hit: top-dose activity, negative = inhibition, actives largely listed as inhibitors; 1.7% of 16,000 active;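 also: 100% = activation by cAMP agonist control; nearly all actives have a fitted effect of over 40% in size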
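Fluorescent exchange read-out: 100 nM EPAC2 with 250 nM RAP1B–BODIPY-GDP and 50 uM GDP; BODIPY-GDP release lowers fluorescence. Read at 480/540 nm every 5 min for 30 min at room temperature; normalized to 6.5 mM cAMP.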
* = called active by the depositor; i = inactive; ? = inconclusive; ! = a repeat was not active; [ ] = remark or other dose. Hits are enriched below; roughly 2.9% of the tested compounds scored in any of these assays. Calls follow the shape of the dose curve; as a rule, active = well fitted curve in the direction sought with a large enough effect; inconclusive = small, poorly fitted or top-dose-only effect, or another doubt; inactive = no such curve, though single readings can be large; an effect the other way counts as inactive or inconclusive. Unless noted, % is scaled to controls: 0 for no effect and ±100 for the full control effect; potency is read from the fitted curve at half-maximal effect.

SMILES	EPAC1 agonist	EPAC2 antag
C[C@]12CC[C@H]3[C@@H](CCC4=CC(=O)CC[C@@]43C)[C@@H]1CC[C@@H]2OC(=O)CCc1ccccc1	21.1%	-10.4%[239 µM]
O=C1OC2(c3cc(Br)c(O)cc3Oc3c2cc(Br)c(O)[c]3[Hg])c2ccccc21 (centres undefined)	39.8µM*!	i
N#C/C(=C\c1ccc(O)c(O)c1)C(N)=S	-20.9%	?
CN(C)CCCCCCN(C)C (tested in a mixture with another compound)	-10.0%	3.3%
Oc1cc(Cl)ccc1Oc1ccc(Cl)cc1Cl	?	11.2µM*!
CCC(=O)O[C@H]1[C@@H](N2CCCCC2)C[C@H]2[C@@H]3CC[C@H]4C[C@H](OC(C)=O)[C@@H](N5CCCCC5)C[C@]4(C)[C@H]3CC[C@@]21C	7.7%	-13.5%
O=C(O)c1ccccc1-c1c2cc(Br)c(=O)cc-2oc2[c]([Hg])c(O)c(Br)cc12	?	i
CCCCCCC(C)(C)c1ccc([C@@H]2C[C@H](O)CC[C@@H]2CCCO)c(O)c1	-52.9%	28.2µM*
NCCc1cc(O)c(O)cc1O	112µM*	-9.5%
CCCCCC1C(=O)O[C@H](C)[C@@H](NC(=O)c2cccc(NC=O)c2O)C(=O)OC(C)C1OC(=O)CC(C)C (some centres undefined)	-194.6%	56.2µM*
NC(Cc1cc(O)c(O)cc1O)C(=O)O (centres undefined)	17.9%	12.6µM*
C=C[C@H]1CN2CC[C@H]1C[C@H]2[C@H](OC(=O)OCC)c1ccnc2ccc(OC)cc12	-17.7%	-9.7%
CC1=NCCc2c1[nH]c1cc(O)ccc21	79.4µM*	i
COc1ccc(CCN)cc1O	-1.7%	-0.4%
O=C(C[C@@H]1NCCC[C@H]1O)Cn1cnc2cc(Br)c(Cl)cc2c1=O	-16.5%	17.5%
Oc1c(Cl)c(Cl)c(Cl)c(Cl)c1Cl	-64.3%	14.1µM*
O=C1C[C@@H]2OCC=C3CN4CC[C@]56c7ccccc7N1[C@H]5[C@H]2[C@H]3C[C@H]46	2.5%	-1.8%
CC(=O)O[C@H]1C[C@H](O[C@H]2[C@@H](O)C[C@H](O[C@H]3[C@@H](O)C[C@H](O[C@H]4CC[C@@]5(C)[C@H](CC[C@@H]6[C@@H]5C[C@@H](O)[C@]5(C)[C@@H](C7=CC(=O)OC7)CC[C@]65O)C4)O[C@@H]3C)O[C@@H]2C)O[C@H](C)[C@H]1O[C@@H]1O[C@H](CO)[C@@H](O)[C@H](O)[C@H]1O	-35.2%	13.7%
O=C1Nc2ccc(Cl)cc2C(c2ccccc2)=NC1O (centres undefined)	2.6%	?
O=c1[nH]cc(N(CCCl)CCCl)c(=O)[nH]1	-6.4%	70.8µM*
CCOC(=O)/C=C(C)/C=C/C[C@@H](C)CCCC(C)C	-29.5%	-16.7%
O=C(O)COc1ccc(Cl)cc1Cl	28.6%	-13.2%
CCC/C=C/C=C/C(=O)O[C@H]1/C(=C/C(=O)OC)C[C@H]2C[C@H]([C@@H](C)O)OC(=O)C[C@H](O)C[C@@H]3C[C@H](OC(C)=O)C(C)(C)[C@](O)(C[C@@H]4C/C(=C/C(=O)OC)C[C@H](/C=C/C(C)(C)[C@]1(O)O2)O4)O3	-77.8%	-28.8%
O=C1CN=C(c2ccccc2)c2cc(Cl)ccc2N1CC1CC1	-15.6%	22.4µM*
C[C@@H]1[C@H](O)[C@@H](C)C=CC=CCCC=CC=CC=CC=C[C@H](O[C@H]2O[C@@H](C)[C@H](O)[C@@H](N)[C@@H]2O)CC2O[C@](O)(C[C@@H](O)[C@H](O)CC[C@@H](O)C[C@@H](O)C[C@@H](O)CC(=O)O[C@H]1C)C[C@H](O)[C@H]2C(=O)O	20.5%	16.7%
SMILES	EPAC1 agonist	EPAC2 antag
N#CC(C#N)=Cc1cc(O)c(O)c(O)c1	-18.8%	89.1µM*!
CC(C)[C@H]1C(=O)N2CCC[C@H]2[C@]2(O)O[C@](NC(=O)[C@@H]3C[C@@H]4c5cccc6[nH]cc(c56)C[C@H]4N(C)C3)(C(C)C)C(=O)N12	1.2%	4.9%
Cc1c(C(=O)c2cccc3ccccc23)c2cccc3c2n1[C@H](CN1CCOCC1)CO3	?	-22.9%
[S]=[Sb](=[S])[S][Sb](=[S])=[S]	-3.8%	23.4%
CCCC[C@H]1C(=O)O[C@H](C)[C@H](NC(=O)c2cccc(NC=O)c2OC)C(=O)O[C@@H](C)[C@@H]1OC(=O)CC(C)C	-47.1%	?
O=S(=O)(O)C(F)(F)C(F)(F)C(F)(F)C(F)(F)C(F)(F)C(F)(F)C(F)(F)C(F)(F)F	-228.8%	100µM*
CN[C@]1(c2ccccc2Cl)CCCCC1=O	5.8%	-6.5%
N[C@@H](CCl)C(=O)O	-7.7%	9.1%
CC(C)=CCN1CC[C@]2(C)c3cc(O)ccc3C[C@H]1[C@H]2C	0.7%	-10.7%[239 µM]
CC(C)CCC(=O)O[C@H]1CC[C@H]2[C@@H]3CCC4=CC(=O)CC[C@]4(C)[C@H]3CC[C@]12C	6.0%	-13.6%
C[C@@H]1[C@@H]2Cc3ccc(O)cc3[C@@]1(C)CCN2CCc1ccccc1	14.0%	12.0%[239 µM]
NC(=O)[C@H](Cc1ccccc1)NC(=O)[C@H](Cc1c[nH]c2ccccc12)NC(=O)[C@@H]1CCCN1C(=O)[C@@H](N)Cc1ccc(O)cc1	-8.2%	3.8%[11.4 µM]
Cl.Cl.Cl.Cl.Cl.Cl.N.N.N.N.NNNNN.NNNNN.O.O.[Ru].[Ru].[Ru]	-15.0%	56.2µM*
COc1ccc2c3c([nH]c2c1)C(C)=NCC3	?	-7.6%
CCCn1c(C)c(C(=O)c2cccc3ccccc23)c2ccccc21	2.1%	20µM*
Cc1ccc2c(c1)[C@]13CCCC[C@@H]1[C@H](C2)N(C)CC3	20.4%	4.1%
CC(=O)[C@@]1(O)CC[C@H]2[C@@H]3CCC4=CC(=O)CC[C@]4(C)C3(F)[C@@H](O)C[C@@]21C (some centres undefined)	-1.3%	-5.1%
